18 compounds from ChEMBL document CHEMBL2218924, “A broad activity screen in support of a chemogenomic map for kinase signalling research and drug discovery” (Biochem J, 2013) can be followed below.

The target in assay [1] is Vascular endothelial growth factor receptor 3 (Homo sapiens) (UniProt P35916). The note with it: at 10 µM.
Assay [2] concerns the target Macrophage colony-stimulating factor 1 receptor (Homo sapiens) (UniProt P07333). The conditions noted are these: at 1 µM.
For assay [3] the target is unchanged. The conditions noted are these: at 10 µM.
The target of assay [4] is Tyrosine-protein kinase Fyn (Homo sapiens) (UniProt P06241). The conditions noted are these: at 1 µM.
Chain of Tyrosine-protein kinase Fyn (Homo sapiens) (P06241 2-537 limits assumed): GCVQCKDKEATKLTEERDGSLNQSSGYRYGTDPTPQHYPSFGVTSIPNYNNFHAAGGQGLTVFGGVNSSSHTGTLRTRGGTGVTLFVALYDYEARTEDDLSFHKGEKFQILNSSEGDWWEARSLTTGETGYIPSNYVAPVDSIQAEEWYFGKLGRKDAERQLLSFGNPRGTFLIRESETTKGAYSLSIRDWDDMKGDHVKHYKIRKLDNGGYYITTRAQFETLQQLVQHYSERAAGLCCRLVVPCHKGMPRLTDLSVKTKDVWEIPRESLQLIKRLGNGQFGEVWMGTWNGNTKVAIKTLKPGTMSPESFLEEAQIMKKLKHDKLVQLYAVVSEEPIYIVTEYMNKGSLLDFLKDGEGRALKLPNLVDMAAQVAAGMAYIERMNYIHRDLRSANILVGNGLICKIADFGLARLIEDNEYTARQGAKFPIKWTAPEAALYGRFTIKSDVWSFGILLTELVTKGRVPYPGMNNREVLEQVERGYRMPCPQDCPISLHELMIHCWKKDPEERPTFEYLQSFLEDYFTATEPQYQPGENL
Assay [5] shares this target. The conditions noted are these: at 10 µM.
The target of assay [6] is T1, Mitogen-activated protein kinase kinase kinase kinase 2 (Homo sapiens) (UniProt Q12851).
T1 sequence (whole entry): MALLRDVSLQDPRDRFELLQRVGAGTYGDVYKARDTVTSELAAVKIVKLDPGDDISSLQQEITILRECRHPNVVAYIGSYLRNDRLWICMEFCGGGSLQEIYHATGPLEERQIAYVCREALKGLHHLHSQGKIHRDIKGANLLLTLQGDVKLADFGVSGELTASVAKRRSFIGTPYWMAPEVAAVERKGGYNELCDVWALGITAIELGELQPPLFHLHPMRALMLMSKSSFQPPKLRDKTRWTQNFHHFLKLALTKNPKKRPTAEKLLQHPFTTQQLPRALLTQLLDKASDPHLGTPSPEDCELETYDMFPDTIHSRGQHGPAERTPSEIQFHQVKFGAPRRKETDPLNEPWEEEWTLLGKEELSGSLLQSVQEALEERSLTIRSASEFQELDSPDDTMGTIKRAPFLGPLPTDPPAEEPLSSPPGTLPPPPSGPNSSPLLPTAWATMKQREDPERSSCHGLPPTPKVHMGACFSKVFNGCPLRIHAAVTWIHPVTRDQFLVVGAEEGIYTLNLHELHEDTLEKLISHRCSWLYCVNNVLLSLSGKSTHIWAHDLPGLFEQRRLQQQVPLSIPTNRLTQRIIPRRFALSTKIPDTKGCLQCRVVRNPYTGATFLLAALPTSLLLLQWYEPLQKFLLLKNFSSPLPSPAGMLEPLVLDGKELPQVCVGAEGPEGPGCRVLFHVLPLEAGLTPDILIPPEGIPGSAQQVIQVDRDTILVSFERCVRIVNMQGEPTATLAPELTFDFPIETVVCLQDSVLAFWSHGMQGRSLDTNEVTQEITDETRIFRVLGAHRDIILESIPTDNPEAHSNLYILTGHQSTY
The conditions noted are these: at 1 µM.

The target in assay [7] is T1, Mitogen-activated protein kinase kinase kinase kinase 2 (Homo sapiens). The conditions noted are these: at 10 µM.
Assay [8] deals with G protein-coupled receptor kinase 5 (Homo sapiens) (UniProt P34947). The note with it: at 10 µM.
Chain of G protein-coupled receptor kinase 5 (Homo sapiens) (P34947 whole entry, looked up): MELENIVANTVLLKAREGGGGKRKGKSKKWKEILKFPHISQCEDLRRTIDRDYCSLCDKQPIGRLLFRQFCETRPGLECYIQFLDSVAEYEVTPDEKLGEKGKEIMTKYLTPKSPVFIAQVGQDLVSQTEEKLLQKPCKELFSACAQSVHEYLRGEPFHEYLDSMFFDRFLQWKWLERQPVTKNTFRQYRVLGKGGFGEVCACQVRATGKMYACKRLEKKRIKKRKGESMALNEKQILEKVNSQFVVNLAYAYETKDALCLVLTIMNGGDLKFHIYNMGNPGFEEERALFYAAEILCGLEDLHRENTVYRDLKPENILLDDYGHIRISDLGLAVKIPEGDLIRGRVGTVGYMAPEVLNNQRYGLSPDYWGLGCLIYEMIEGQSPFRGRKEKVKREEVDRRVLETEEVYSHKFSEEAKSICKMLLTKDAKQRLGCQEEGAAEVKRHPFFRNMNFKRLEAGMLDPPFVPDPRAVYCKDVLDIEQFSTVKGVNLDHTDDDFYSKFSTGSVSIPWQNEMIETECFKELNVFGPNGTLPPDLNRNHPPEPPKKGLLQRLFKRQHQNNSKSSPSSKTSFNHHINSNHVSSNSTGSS
For assay [9], the target named is T2, Rhodopsin kinase GRK7 (Homo sapiens) (UniProt Q8WTQ7).
T2 sequence (whole entry): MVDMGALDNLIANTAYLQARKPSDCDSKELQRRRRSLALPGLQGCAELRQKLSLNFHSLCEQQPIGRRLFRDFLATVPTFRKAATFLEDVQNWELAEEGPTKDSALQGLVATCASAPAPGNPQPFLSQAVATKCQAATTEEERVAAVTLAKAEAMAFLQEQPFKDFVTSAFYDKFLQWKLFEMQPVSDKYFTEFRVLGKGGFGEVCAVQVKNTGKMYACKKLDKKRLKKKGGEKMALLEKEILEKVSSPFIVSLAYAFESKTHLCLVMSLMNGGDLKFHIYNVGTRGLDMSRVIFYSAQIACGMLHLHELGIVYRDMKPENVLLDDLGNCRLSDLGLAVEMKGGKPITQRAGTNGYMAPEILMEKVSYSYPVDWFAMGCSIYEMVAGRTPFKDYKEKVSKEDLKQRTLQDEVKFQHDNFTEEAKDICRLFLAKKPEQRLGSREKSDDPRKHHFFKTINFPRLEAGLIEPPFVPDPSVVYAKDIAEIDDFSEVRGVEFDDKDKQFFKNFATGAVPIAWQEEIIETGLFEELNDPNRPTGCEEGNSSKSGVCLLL
The conditions noted are these: at 1 µM.

For assay [10], the target named is Glycogen synthase kinase-3 alpha (Homo sapiens) (UniProt P49840). The note with it: at 1 µM.
Chain of Glycogen synthase kinase-3 alpha (Homo sapiens) (P49840 2-483 limits assumed): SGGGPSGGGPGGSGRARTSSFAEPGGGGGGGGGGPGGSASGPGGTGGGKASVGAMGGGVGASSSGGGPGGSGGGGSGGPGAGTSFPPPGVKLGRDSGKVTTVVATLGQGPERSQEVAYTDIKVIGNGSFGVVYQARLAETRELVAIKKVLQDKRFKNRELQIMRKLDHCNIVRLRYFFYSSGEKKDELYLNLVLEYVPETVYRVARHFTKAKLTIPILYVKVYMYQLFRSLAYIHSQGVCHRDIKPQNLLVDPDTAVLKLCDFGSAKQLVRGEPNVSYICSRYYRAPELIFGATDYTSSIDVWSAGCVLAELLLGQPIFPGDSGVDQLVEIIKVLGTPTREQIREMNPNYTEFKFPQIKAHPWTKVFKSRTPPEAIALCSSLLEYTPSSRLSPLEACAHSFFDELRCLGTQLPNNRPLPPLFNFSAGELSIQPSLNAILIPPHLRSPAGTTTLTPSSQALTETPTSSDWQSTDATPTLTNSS
The target is the same in assay [11]. The conditions noted are these: at 10 µM.
Assay [12] addresses Homeodomain-interacting protein kinase 2 (Homo sapiens) (UniProt Q9H2X6). The note with it: at 1 µM.
The target is the same in assay [13]. The note with it: at 10 µM.
Assay [14] deals with Homeodomain-interacting protein kinase 3 (Homo sapiens) (UniProt Q9H422). The note with it: at 1 µM.
Assay [15] addresses G protein-coupled receptor kinase 6 (Homo sapiens) (UniProt P43250). The conditions noted are these: at 10 µM.
Assay [16] deals with T2, Rhodopsin kinase GRK7 (Homo sapiens). The note with it: at 10 µM.
Assay [17] addresses Glycogen synthase kinase-3 beta (Homo sapiens) (UniProt P49841). The conditions noted are these: at 1 µM.
For assay [18] the target is unchanged. The note with it: at 10 µM.
Assay [19] has as its target Homeodomain-interacting protein kinase 1 (Homo sapiens) (UniProt Q86Z02). The conditions noted are these: at 1 µM.
For assay [20] the target is unchanged. The conditions noted are these: at 10 µM.

SMILES strings stand for the structures.

Chain of Homeodomain-interacting protein kinase 2 (Homo sapiens) (Q9H2X6 whole entry, looked up): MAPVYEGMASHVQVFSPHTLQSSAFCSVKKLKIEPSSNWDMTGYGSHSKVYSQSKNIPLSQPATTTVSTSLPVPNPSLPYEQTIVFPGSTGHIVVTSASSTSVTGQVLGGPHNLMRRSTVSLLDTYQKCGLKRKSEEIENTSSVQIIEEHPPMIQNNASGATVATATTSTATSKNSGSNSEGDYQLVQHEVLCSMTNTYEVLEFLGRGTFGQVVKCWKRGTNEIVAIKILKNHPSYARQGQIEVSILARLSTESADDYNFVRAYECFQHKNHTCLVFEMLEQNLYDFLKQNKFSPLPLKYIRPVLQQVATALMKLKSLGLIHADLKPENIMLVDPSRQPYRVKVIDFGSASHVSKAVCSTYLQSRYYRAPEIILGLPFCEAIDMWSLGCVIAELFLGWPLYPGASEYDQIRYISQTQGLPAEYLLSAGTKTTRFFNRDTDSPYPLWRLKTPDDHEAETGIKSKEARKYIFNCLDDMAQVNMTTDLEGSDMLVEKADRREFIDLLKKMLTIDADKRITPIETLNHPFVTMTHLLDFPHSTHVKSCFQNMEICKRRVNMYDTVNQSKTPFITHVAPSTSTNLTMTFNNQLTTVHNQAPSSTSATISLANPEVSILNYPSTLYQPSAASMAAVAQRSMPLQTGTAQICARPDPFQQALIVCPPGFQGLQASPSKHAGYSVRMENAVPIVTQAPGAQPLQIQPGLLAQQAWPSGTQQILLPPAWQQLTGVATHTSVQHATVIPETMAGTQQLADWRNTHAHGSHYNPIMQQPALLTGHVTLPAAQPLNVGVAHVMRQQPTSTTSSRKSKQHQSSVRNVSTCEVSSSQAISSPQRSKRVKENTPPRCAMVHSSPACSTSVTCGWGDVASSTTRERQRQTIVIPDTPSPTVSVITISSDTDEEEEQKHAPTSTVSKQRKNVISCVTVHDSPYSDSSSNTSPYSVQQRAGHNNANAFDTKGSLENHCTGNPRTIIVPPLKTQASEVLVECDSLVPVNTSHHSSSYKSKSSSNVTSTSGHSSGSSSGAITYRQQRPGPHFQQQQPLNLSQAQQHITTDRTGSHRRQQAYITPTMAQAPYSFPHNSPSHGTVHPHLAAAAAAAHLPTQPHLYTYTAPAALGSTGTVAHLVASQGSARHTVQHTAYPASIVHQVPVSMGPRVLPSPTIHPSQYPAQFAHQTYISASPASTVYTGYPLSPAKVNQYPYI
Chain of Macrophage colony-stimulating factor 1 receptor (Homo sapiens) (P07333 whole entry): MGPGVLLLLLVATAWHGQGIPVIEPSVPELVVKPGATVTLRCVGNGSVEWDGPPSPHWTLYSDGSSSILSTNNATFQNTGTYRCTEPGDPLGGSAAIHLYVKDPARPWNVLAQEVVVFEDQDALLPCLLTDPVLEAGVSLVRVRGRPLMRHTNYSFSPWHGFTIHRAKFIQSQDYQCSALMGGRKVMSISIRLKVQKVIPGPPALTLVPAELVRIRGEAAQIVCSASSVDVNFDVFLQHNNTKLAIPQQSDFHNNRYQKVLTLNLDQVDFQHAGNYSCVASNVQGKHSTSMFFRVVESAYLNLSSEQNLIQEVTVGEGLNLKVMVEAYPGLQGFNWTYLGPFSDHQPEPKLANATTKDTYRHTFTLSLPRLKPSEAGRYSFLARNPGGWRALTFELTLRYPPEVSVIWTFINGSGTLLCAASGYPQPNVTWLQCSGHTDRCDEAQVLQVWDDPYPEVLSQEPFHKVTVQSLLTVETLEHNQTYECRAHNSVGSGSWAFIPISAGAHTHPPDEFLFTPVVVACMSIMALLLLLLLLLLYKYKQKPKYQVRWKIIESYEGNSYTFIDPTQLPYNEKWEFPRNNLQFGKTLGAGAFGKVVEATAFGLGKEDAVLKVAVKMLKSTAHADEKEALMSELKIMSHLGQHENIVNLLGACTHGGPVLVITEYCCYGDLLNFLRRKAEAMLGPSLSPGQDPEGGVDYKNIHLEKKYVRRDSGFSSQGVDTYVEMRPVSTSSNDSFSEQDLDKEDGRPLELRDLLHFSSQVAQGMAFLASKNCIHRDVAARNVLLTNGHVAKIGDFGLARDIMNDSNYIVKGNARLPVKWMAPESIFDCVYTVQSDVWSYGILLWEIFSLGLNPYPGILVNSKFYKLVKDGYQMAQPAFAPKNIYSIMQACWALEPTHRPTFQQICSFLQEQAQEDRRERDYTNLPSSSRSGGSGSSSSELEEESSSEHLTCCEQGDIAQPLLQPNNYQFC
Chain of Glycogen synthase kinase-3 beta (Homo sapiens) (P49841 whole entry, looked up): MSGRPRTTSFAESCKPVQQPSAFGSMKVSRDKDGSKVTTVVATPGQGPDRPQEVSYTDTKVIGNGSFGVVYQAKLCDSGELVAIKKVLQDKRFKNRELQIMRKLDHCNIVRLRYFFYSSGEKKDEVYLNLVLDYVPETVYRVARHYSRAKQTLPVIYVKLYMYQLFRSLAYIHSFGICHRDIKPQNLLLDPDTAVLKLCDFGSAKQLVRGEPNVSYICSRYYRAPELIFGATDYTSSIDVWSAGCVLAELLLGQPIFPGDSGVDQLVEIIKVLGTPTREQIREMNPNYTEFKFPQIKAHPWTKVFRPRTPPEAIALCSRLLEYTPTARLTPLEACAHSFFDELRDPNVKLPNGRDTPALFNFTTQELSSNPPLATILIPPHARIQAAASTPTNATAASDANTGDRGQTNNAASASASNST
Chain of G protein-coupled receptor kinase 6 (Homo sapiens) (P43250 whole entry, looked up): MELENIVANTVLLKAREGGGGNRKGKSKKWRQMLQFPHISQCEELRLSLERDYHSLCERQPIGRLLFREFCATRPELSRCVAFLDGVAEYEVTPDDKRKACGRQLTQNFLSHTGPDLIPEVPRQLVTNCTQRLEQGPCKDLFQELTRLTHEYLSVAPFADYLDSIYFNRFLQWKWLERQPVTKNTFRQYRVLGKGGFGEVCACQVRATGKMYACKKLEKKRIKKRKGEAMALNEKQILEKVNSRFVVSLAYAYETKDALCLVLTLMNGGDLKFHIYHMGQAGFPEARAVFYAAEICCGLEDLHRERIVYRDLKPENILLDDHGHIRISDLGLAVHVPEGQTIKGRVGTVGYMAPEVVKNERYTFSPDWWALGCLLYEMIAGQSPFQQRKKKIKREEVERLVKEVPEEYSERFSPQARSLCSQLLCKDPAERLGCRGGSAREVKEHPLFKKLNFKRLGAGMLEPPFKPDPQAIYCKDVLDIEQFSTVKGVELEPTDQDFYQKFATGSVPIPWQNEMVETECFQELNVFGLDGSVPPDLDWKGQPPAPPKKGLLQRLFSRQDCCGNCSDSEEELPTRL

With `c1ccc(-c2cnc(Nc3ccc(OCCN4CCCC4)cc3)s2)cc1`, the residual activity in [1] is 1%; in assay [2], 1%; in assay [3], 1%; in assay [4] it was 55%; in assay [5], 13%; in assay [6] it was 100%. The residual activity in assay [7] was 39%; in assay [8], 105%; in [9] it was 105%; in [10], 109%; in assay [11], 133%; in [12] it was 67%. Also, the results for the residual activity in assay [13] and in assay [14] were 19% and 78%, respectively.

With `O=C1NC(=O)c2c1c1c3ccccc3[nH]c1n1cncc21`, the residual activity in assay [1] was determined as 2%; in [2] it was 26%; in assay [3], 23%; in [4], 51%; in assay [5], 42%; in assay [6] it was 58%. Further, the residual activity in assay [7] came out at 53%; in assay [8], 70%; in [15], 75%; in assay [9], 84%; in [16] it was 76%; in [10], 7%. The residual activity was determined as 4% in assay [11]; 26% in [17]; 29% in assay [18]; 77% in assay [19]; 58% in assay [20]; 30% in assay [12]. Besides, the residual activity in assay [13] worked out at 13%; in assay [14] it was 61%.

For the compound `COc1ccc(-c2cnc3c(-c4ccsc4)cnn3c2)cc1`, the residual activity in [1] was 7%; in assay [2] it was 28%; in assay [3] it was 5%; in [4] it was 98%; in assay [5], 84%; in assay [6], 96%. In addition, the residual activity in assay [7] amounted to 83%; in assay [15] it was 88%; in assay [17] it was 87%; in assay [18] it was 88%; in assay [12], 93%; in assay [13], 95%.

For `COc1cc2nccc(Oc3ccc(NC(=S)NC(=O)c4ccccc4C)cc3)c2cc1OC`, the residual activity in assay [1] is 0%; in assay [2], 0%; in [3] it was -1%; in assay [4], -1%; in assay [5], 0%; in assay [6] it was 68%. Further, the residual activity in [7] came to 44%; in [8], 88%; in assay [15], 79%; in assay [9], 88%; in [16], 84%; in [10], 120%. The residual activity stood at 147% in assay [11]; 86% in [17]; 99% in assay [18]; 93% in assay [19]; 100% in [12]; 91% in assay [13]. The residual activity in assay [14] was determined as 88%.

Regarding `Cn1sc(=O)n(Cc2ccccc2)c1=O`, the residual activity in assay [1] came out at 79%; in assay [2], 91%; in [3], 80%; in assay [4], 99%; in assay [5] it was 96%; in [6] it was 88%. The residual activity in assay [7] is 81%; in [8], 85%; in assay [15], 80%; in [9] it was 89%; in assay [16], 77%; in assay [12], 94%. In addition, in [13], the residual activity was 94%.

Regarding `CC(C)c1nn(-c2c(Cl)cccc2Cl)c2nc(Cc3ccc(OCCO)cc3)[nH]c(=O)c12`, the residual activity in [1] was 56%; in assay [2], 62%; in assay [3], 51%; in assay [4], 67%; in assay [5], 74%; in [6], 99%. Also, the residual activity in assay [7] was 70%; in assay [8] it was 78%; in [15], 86%; in assay [9], 93%; in assay [16] it was 80%; in assay [10], 66%. For the same compound, the residual activity was 13% in assay [11]; 51% in assay [17]; 45% in assay [18]; 104% in assay [19]; 98% in [20]; 99% in [12]. In addition, the residual activity in [13] stood at 89%; in assay [14], 107%.

As for `COc1cc2ncnc(Nc3cccc(Cl)c3)c2cc1OC`, the residual activity is 6% in assay [1]; 88% in [2]; 38% in assay [3]; 41% in assay [4]; 6% in [5]; 50% in assay [7]. Moreover, the residual activity was determined as 106% in assay [9], 101% in assay [10], 121% in assay [11] and 110% in [14].

Take `O=S(=O)(NCCNC/C=C/c1ccc(Br)cc1)c1cccc2cnccc12`: the residual activity in [1] was determined as 26%; in assay [2] it was 116%; in assay [4], 75%; in [5] it was 55%; in assay [6] it was 76%; in [7], 42%. In addition, the residual activity in [15] stood at 81%; in assay [16] it was 58%.

On to `CC(C)N(CCC(=O)c1ccc2ccccc2c1)Cc1ccccc1`, for which the residual activity in assay [3] turned out to be 125%; in [4], 88%; in [5], 88%; in assay [6], 82%; in [7], 80%; in [11], 135%. For the same compound, the residual activity in assay [14] is 86%.

As to `O=S(=O)(c1cccc2cnccc12)N1CCCNCC1`, the residual activity in assay [1] was found to be 52%; in assay [7] it was 83%; in assay [17], 136%.

Regarding `CCOc1nc(NC(=O)Cc2cc(OC)ccc2OC)cc(N)c1C#N`, the results for the residual activity in [1], in assay [3] and in assay [7] were 64%, 53% and 72%, respectively.

`O=c1c(-c2ccc(F)cc2)c(-c2ccncc2)[nH]n1-c1ccc(Cl)cc1`: the residual activity was 20% in [1]; 61% in assay [3]; 66% in assay [5]; 100% in [8]; 100% in [15]; 69% in [11]. Besides, the residual activity was determined as 102% in [17], 56% in [18] and 99% in assay [13].

As for `COc1ccc2c(c1)c(C1=C(c3c[nH]c4ccccc34)C(=O)NC1=O)cn2CCCN(C)C`, the residual activity in [1] is 0%; in assay [2] it was 59%; in [3], 36%; in assay [5], 60%; in assay [6], 75%; in [7] it was 30%. Further, the residual activity is 51% in [8]; 44% in assay [16]; 15% in assay [10]; -1% in assay [11]; 30% in assay [17]; 4% in assay [18]. Further, the residual activity was 34% in assay [20], 57% in [12], 13% in assay [13] and 72% in assay [14].

Turning to `N#C/C(=C\c1ccc(O)c(O)c1)C(=O)NCc1ccccc1`, the residual activity in [2] stood at 67%; in assay [3], 81%; in [5] it was 80%; in [7], 85%; in assay [12], 101%.

For `Fc1ccc(-c2nc3n(c2-c2ccncc2)CCS3)cc1`, the residual activity was 43% in assay [1]; 90% in assay [2]; 84% in assay [3]; 92% in assay [4]; 83% in assay [5]; 83% in assay [7]. Besides, the residual activity in assay [10] turned out to be 88%; in [11] it was 88%; in [13], 91%.

In the case of `COc1ccc(COc2ccc(Cc3cnc(N)nc3N)cc2OC)cc1`, the residual activity was determined as 115% in assay [1]; 63% in [7]; 120% in assay [10]; 119% in assay [11]; 80% in [18].

For the compound `O=C1NC(=O)C(c2cn(CCCn3ccnc3)c3ccccc23)=C1Nc1ccccc1`, the residual activity in assay [1] turned out to be 9%; in assay [2], 66%; in assay [3], 40%; in assay [6], 54%; in assay [7] it was 13%; in assay [8], 30%. Also, the residual activity worked out at 59% in [15]; 75% in assay [9]; 22% in [16]; 14% in assay [10]; 1% in assay [11]; 14% in assay [17]. Besides, in assay [18], the residual activity turned out to be 3%.

Regarding `CC(C)(C)n1nc(Cc2cccc3ccccc23)c2c(N)ncnc21`, the residual activity amounted to 5% in [1]; 59% in assay [2]; 6% in [3]; 30% in [4]; 3% in assay [5]; 44% in assay [7]. In addition, the residual activity worked out at 96% in [8]; 98% in assay [9]; 56% in assay [16]; 116% in assay [10]; 130% in [11]; 103% in assay [17]. Also, the residual activity in [18] stood at 65%; in [19] it was 95%; in assay [20], 107%; in assay [12] it was 101%; in assay [13], 110%; in assay [14], 93%.
